We go through 16 molecules from PubChem BioAssay.

SMILES strings stand for the structures. The source made the active and inactive calls.

Assay [1] can be described thus: anti-His antibody binders, primary screen, artefact control for SMM control protein annotation, biochemical, small-molecule microarray, 635 nm fluorescence (AID 1128).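 Also: score merges feature fluorescence with signal-to-noise for each printed compound spot.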 Conditions: anti-His Alexa647 antibody binding, higher = more signal.
The test system of assay [2] is Human papillomavirus type 1a E7 protein (residues 1-88). Briefly: HPV1a E7 small-molecule binders, primary screen, biochemical, small-molecule microarray, residues 1-88, 635 nm (AID 1129). Particulars: small-molecule microarray binding, fluorescence 635 nm; higher = more signal.
The target of assay [3] is Focal adhesion kinase 1 (Homo sapiens) (UniProt Q05397). As to the kind of experiment: small-molecule microarray binders of FAK, primary screen, biochemical, 635/667 nm fluorescence, BSA, DTT (AID 1130).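 Also: composite of spot emission at 667 nm and signal to noise over triplicate slides.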 Conditions: PTK2 binding, 635 nm fluorescence, higher = more signal.
Sequence of Focal adhesion kinase 1 (Homo sapiens) (Q05397 whole entry, looked up): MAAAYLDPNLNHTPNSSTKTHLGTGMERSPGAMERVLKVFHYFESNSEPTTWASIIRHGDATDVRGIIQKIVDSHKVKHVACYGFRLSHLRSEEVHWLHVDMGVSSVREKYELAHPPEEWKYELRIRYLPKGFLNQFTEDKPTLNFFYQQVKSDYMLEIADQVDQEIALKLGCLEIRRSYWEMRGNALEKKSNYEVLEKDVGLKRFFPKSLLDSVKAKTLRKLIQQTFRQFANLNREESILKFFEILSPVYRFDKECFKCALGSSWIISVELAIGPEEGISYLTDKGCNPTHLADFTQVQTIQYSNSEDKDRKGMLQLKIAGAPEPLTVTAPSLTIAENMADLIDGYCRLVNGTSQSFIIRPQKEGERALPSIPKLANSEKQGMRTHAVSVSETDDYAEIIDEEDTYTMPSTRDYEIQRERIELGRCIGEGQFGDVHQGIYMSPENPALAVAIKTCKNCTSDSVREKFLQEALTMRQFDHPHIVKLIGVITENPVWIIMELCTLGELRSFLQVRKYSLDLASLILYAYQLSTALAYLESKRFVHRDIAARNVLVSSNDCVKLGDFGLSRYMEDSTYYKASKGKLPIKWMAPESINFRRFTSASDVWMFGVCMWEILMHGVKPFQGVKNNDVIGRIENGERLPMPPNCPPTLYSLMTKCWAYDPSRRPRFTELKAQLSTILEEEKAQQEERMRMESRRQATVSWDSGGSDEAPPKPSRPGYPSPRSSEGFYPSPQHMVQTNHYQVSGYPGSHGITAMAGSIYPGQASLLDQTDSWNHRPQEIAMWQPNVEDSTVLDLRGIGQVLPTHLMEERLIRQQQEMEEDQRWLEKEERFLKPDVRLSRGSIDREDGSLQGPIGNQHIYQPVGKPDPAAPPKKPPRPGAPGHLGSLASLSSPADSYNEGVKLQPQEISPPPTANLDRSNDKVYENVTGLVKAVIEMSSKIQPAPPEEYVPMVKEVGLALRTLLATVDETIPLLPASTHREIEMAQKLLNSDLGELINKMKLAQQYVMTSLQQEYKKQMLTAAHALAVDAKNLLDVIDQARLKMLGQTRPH
For assay [4], the system named is Fibrinogen (Alexa647-labelled). As to the kind of experiment: fibrinogen binders on compound microarrays, profiling panel, artefact control for SMM control-protein annotation, biochemical, small-molecule microarray, 635/667 nm fluorescence (AID 1131).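 Also: z-score merges 667 nm fluorescence with per-spot signal-to-noise over triplicate slides.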 Particulars: fibrinogen-A647 binding fluorescence, higher = more signal.
Assay [5] has as its target Follistatin (Homo sapiens) (UniProt P19883). Briefly: follistatin binders on small-molecule microarrays, primary screen, biochemical, small-molecule microarray, 635/667 nm fluorescence (AID 1132). Conditions: FST binding, 635 nm fluorescence, higher = more signal.
The target of assay [6] is Fibroblast growth factor 2 (Homo sapiens) (UniProt P09038). Briefly: FGF2 binders on small-molecule microarrays, primary screen, biochemical, small-molecule microarray, 635/667 nm fluorescence (AID 1133). Particulars: small-molecule microarray binding, FGF2, fluorescence 635/667; higher = more signal.
Sequence of Fibroblast growth factor 2 (Homo sapiens) (P09038 whole entry, looked up): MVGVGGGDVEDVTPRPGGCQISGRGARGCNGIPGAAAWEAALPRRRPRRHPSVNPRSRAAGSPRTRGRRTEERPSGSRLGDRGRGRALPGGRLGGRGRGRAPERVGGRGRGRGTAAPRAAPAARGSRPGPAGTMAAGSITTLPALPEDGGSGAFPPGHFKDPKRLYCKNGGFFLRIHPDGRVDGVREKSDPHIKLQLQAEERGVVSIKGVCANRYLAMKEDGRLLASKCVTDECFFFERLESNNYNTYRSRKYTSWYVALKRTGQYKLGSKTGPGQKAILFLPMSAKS
Assay [7] in a line: mitochondrial membrane potential change in A549 cells, profiling panel, cell-based, JC-1 fluorescence, basal, 24 h, 100 nL (AID 1138).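 Also: A549 lung adenocarcinoma cells under basal conditions with no added stimulus; test concentration not given here.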 Conditions: higher = more signal.
Another assay relates to Lefty1. As to the kind of experiment: Lefty1 binders on small-molecule microarrays, primary screen, biochemical, small-molecule microarray, 635/667 nm fluorescence (AID 1139). Particulars: small-molecule microarray binding, fluorescence 635/667; higher = more signal.
Assay [8] relates to wheat germ agglutinin (Triticum aestivum), Alexa647-labelled. Briefly: wheat germ agglutinin binders on compound microarrays, profiling panel, artefact control for SMM control-protein annotation, biochemical, small-molecule microarray, 635/667 nm fluorescence (AID 1140).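 Also: score merges 667 nm feature emission with signal to noise over triplicate slides.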 Conditions: WGA-A647 binding, 635 nm fluorescence, higher = more signal.
The target of assay [9] is Luciferin 4-monooxygenase (Photinus pyralis) (UniProt P08659). As to the kind of experiment: firefly luciferase enzyme inhibitors, primary screen, biochemical, luminescence, purified enzyme, 2006 set (AID 1141).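 Also: cell-free assay with purified firefly luciferase at 100 ng per well in PBS; test concentration not given here.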 Conditions: SteadyGlo luminescence, 30 min, higher = more signal, called active from +8 up or from −8 down.
Sequence of Luciferin 4-monooxygenase (Photinus pyralis) (P08659 whole entry, looked up): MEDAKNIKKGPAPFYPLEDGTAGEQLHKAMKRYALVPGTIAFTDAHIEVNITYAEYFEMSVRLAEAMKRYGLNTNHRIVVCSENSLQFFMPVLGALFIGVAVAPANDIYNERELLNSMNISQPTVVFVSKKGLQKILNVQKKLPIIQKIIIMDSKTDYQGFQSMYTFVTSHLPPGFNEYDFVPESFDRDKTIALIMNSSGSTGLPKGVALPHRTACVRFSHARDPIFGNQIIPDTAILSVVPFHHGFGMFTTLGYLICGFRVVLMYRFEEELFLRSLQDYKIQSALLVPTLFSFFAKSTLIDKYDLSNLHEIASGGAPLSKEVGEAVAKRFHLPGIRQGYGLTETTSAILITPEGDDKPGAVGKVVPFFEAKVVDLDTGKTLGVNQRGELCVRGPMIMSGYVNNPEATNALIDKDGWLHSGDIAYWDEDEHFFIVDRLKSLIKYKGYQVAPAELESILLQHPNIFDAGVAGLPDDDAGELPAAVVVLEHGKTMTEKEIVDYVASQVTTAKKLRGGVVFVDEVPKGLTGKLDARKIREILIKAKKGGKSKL

Sequence of Follistatin (Homo sapiens) (P19883 whole entry, looked up): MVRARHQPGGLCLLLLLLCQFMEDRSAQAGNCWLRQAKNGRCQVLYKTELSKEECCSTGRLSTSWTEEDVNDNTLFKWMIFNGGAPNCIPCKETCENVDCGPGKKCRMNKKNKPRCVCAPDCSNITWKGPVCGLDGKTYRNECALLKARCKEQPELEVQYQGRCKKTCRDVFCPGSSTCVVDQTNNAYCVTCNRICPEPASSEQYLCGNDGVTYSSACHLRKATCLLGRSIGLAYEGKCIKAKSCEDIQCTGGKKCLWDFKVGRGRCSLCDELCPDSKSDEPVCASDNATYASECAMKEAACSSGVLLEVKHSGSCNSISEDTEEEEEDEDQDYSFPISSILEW

As for `CCN(CC)c1ccc(N2CC=CC34O[C@@H]5/C=C\CCCOC(=O)C5[C@H]3C(=O)N(CCCCCCO)[C@@H]4C2=O)cc1` (stereo not given in full), the composite z-score in [1] was 1.27; in assay [2], -0.299; in assay [3], -0.177; in [4], -0.801; in assay [5], -1.21; in [6], -0.616. Further, the figures for the composite z-score (in the assay on Lefty1; in assay [8]) were -0.324 and -0.22, respectively. The z-score in [7] is 1.1; in assay [9], -1.9 (inactive).

Regarding `CN(C)C(=O)[C@@]1(CCC(=O)OC(C)(C)C)COC(c2ccc(OCCCO)cc2)=N1`, the composite z-score in [1] was 0.282; in assay [2], 1.11; in assay [3] it was 1.63; in assay [4] it was -0.254; in assay [5] it was 0.625; in [6] it was -0.357. In addition, the composite z-score was -0.235 in the assay with Lefty1 and 0.334 in assay [8]. In addition, the z-score in assay [7] was -0.191; in assay [9], 0.995 (inactive).

As to `CC(C)(C)OC(=O)CC[C@]1(C(=O)N2CCCCC2)N=C(c2ccc(OCCCO)cc2)O[C@H]1c1ccccc1CN=[N+]=[N-]`, the composite z-score in assay [1] stood at 3.05; in assay [2], 1.21; in [3], 0.72; in [4] it was 0.978; in assay [5] it was 1.4; in [6], 1.42. In addition, the composite z-score in the assay on Lefty1 was determined as 0.675; in assay [8], 1.09. The z-score in [7] was 2.94; in [9], -3.56 (inactive).

Consider `COc1ccc(C#Cc2ccc3c(c2)[C@]2(C(=O)N3)[C@H](C(N)=O)[C@H]3C(=O)O[C@H](c4ccccc4)[C@H](c4ccccc4)N3[C@@H]2c2ccc(O)cc2)cc1`, for which the composite z-score is 1.69 in assay [1]; 1.22 in assay [2]; 1.6 in assay [3]; 0.844 in assay [4]; 0.658 in assay [5]; 0.717 in assay [6]. Besides, the composite z-score is 0.339 in the assay with Lefty1 and 0.317 in assay [8]. The z-score in assay [7] is -1.4; in assay [9], 0.734 (inactive).

Turning to `C[C@]12C(=O)N(CCCCCO)[C@@H]3C(=O)N(c4ccc(Cl)cc4)CC=CC31O[C@@H]1/C=C\CCCOC(=O)C12` (stereo not given in full), the composite z-score in [1] is -0.39; in assay [2], -0.711; in [3] it was -0.83; in assay [4] it was -1.47; in assay [5], -0.271; in assay [6], -1.27. Besides, the composite z-score was -0.431 with Lefty1 and -1.31 in assay [8]. Besides, the z-score in [7] is 0.428; in assay [9], -0.576 (inactive).

On to `N#Cc1ccc(NN2C(C(O)c3ccccc3)C=CC3C(=O)N(c4ccccc4)C(=O)C32)cc1` (stereo not given), for which the composite z-score was 0.324 in assay [1]; 0.954 in assay [2]; 0.452 in assay [3]; -0.456 in [4]; 0.927 in assay [5]; -0.217 in assay [6]. Moreover, the composite z-score is -0.272 in the assay on Lefty1 and 0.635 in assay [8]. For the same molecule, the z-score in [7] was 1.41; in assay [9], 0.884 (inactive).

As to `CC(=O)NCCCC[C@@H]1NC(=O)[C@@H]2C[C@H](C(=O)NCCCC[N+](C)(C)C)[C@H](c3cccc(OCCO)c3)N2C1=O`, the composite z-score in assay [1] is 1.5; in assay [2], -0.411; in assay [3] it was 0.164; in assay [4] it was -1.39; in [5], 1.4; in assay [6] it was 1.57. Also, the figures for the composite z-score (in the assay on Lefty1; in assay [8]) were 0.512 and 0.994, respectively. Moreover, the z-score was -0.251 in assay [7] and 0.0595 (inactive) in assay [9].

As to `COCCOC(=O)N1C(=O)[C@@]2(c3cc(C#CCNC(N)=O)ccc31)[C@H](C(N)=O)[C@H]1C(=O)O[C@H](c3ccccc3)[C@H](c3ccccc3)N1[C@@H]2c1ccc(OCCO)cc1`, the composite z-score in [1] is -0.224; in assay [2], 1.03; in assay [3], 0.199; in assay [4] it was 0.609; in [5] it was 1.48; in [6], 1.26. Further, the composite z-score in the assay on Lefty1 came to 1.46; in assay [8], 0.121. In addition, the z-score in assay [7] was -2.25; in [9], -1.8 (inactive).

Regarding `C=C(/C(=C/C[C@@H](OC(=O)c1ccncc1)c1cccc(OCCO)c1)c1cc(C(=O)OC)ccc1OC)C(C)C`, the composite z-score in assay [1] was 1.01; in assay [2], 1.13; in assay [3], -0.165; in assay [4] it was 0.366; in assay [5], 0.525; in assay [6] it was 1.43. Besides, the composite z-score in the assay with Lefty1 worked out at 0.879; in [8], 0.487. Besides, the z-score was 4.89 in assay [7] and -1.88 (inactive) in assay [9].

Turning to `COCCOC(=O)N1C(=O)[C@@]2(c3ccccc31)[C@H](c1ccccc1OCCO)N1[C@H](c3ccccc3)[C@H](c3ccccc3)OC(=O)[C@H]1[C@@H]2C(=O)N1CCc2cc(OC)c(OC)cc2C1`, the composite z-score came out at 1.14 in assay [1]; 0.659 in assay [2]; 0.413 in assay [3]; 0.457 in [4]; 1.27 in [5]; 1.36 in assay [6]. In addition, the composite z-score with Lefty1 was determined as 0.756; in assay [8], 0.435. The z-score was -1.03 in [7] and -0.209 (inactive) in [9].

Regarding `C=C(/C(=C/C[C@@H](OC(=O)c1ccncc1)c1ccccc1OCCO)c1cnc2ccccc2c1)C(C)C`, the composite z-score was 1.18 in assay [1]; 0.896 in [2]; 0.204 in assay [3]; 0.963 in assay [4]; 1.45 in assay [5]; 1.87 in assay [6]. For the same molecule, the composite z-score in the assay on Lefty1 is 1.65; in assay [8], 0.869. Further, the values for the z-score in [7] and in assay [9] were 0.494 and -1.08 (inactive), respectively.

Turning to `COCCOC(=O)N1C(=O)[C@@]2(c3cc(C#CC4(O)CCCCCC4)ccc31)[C@H](C(=O)N1CCN(c3ncccn3)CC1)[C@H]1C(=O)O[C@H](c3ccccc3)[C@H](c3ccccc3)N1[C@@H]2c1ccc(O)cc1`, the composite z-score in assay [1] amounted to 1.47; in assay [2] it was 1.19; in assay [3], 0.206; in assay [4] it was 0.676; in assay [5], 0.91; in assay [6], 0.35. In addition, the composite z-score in the assay with Lefty1 was found to be 0.354; in assay [8], 1.04. In addition, the results for the z-score in assay [7] and in assay [9] were -0.328 and -1.46 (inactive), respectively.

On to `C=CCC(OC(C)=O)[C@@H]1[C@@H](N(Cc2ccc(-c3ccccc3)cc2)C(=O)c2cccc3ccccc23)c2cc(OCCCO)ccc2N1C(=O)c1ccc2ccccc2n1` (stereo not given in full), for which the composite z-score is 0.952 in assay [1]; 0.138 in [2]; 0.16 in assay [3]; -0.0282 in assay [4]; 0.374 in [5]; 0.268 in [6]. For the same molecule, the values for the composite z-score (in the assay on Lefty1; in assay [8]) were 0.565 and 0.139, respectively. Besides, the values for the z-score in assay [7] and in assay [9] were 1.14 and -0.658 (inactive), respectively.

As to `O=C1OCCC=C[C@H]2OC34C=CCN(Cn5nnc6ccccc65)C(=O)[C@H]3N(CCCCCO)C(=O)[C@@H]4C12` (stereo not given in full), the composite z-score in assay [1] is 2.73; in assay [2] it was -0.476; in assay [3], 0.0209; in [4] it was -2.02; in assay [5], -0.862; in [6] it was -0.346. Besides, the values for the composite z-score (in the assay with Lefty1; in assay [8]) were -0.559 and -0.807, respectively. Moreover, the z-score was 0.427 in assay [7] and -0.245 (inactive) in assay [9].

With `C=CCC(OC(C)=O)[C@@H]1[C@@H](N(Cc2ccc(-c3cccc(C(F)(F)F)c3)o2)C(=O)c2cccc3ccccc23)c2cc(OCCCO)ccc2N1C(=O)c1ccc(-c2ccccc2)cc1` (stereo not given in full), the composite z-score is 0.955 in [1]; -0.661 in assay [2]; -0.438 in assay [3]; -0.739 in assay [4]; 0.999 in [5]; 0.598 in assay [6]. In addition, the composite z-score in the assay with Lefty1 is 0.641; in [8], -0.643. Besides, the z-score was -0.328 in [7] and 0.23 (inactive) in [9].

`CCOC(=O)C[C@H]1[C@H](OC(=O)Cc2ccc3c(c2)OCO3)[C@@H](NC(=O)c2ccccc2)c2cc(OCCCO)ccc2N1C(=O)c1ccccc1`: the composite z-score was -0.226 in assay [1]; 0.669 in assay [2]; -0.061 in assay [3]; 0.731 in assay [4]; 0.392 in assay [5]; 0.383 in [6]. The values for the composite z-score (in the assay with Lefty1; in [8]) were 0.557 and 1.25, respectively. Besides, the z-score in assay [7] is 0.673; in assay [9], -0.207 (inactive).
